# Source: PubChem BioAssay (EPA / NIEHS)
# Several values for one entry are separate records, joined by “and”; a condition that tells them apart may be missing. Equal entries are not always repeated. Records with an inconclusive call do not appear. The source holds several records for some structures; these can differ, active in one and inactive in another. Activity calls are given as the source filed them. The calls were made as follows, unless noted: active = hit-call score of the fitted dose curve at least 0.9, where 1 is the maximum; inconclusive = response in the unintended direction; inactive = score below 0.9.
# Assays:
# [1] = biological target: human RAR-related Orphan Receptor gamma (RORg), RORC (gene 6097) (UniProt P51449); test: ATG_RORg_TRANS: Attagene TRANS-FACTORIAL HepG2 Assay for human RAR-related Orphan Receptor gamma (RORg) (AID 2283011)
# human RAR-related Orphan Receptor gamma (RORg), RORC (gene 6097), sequence (P51449 whole entry, looked up, the tested form may be a part): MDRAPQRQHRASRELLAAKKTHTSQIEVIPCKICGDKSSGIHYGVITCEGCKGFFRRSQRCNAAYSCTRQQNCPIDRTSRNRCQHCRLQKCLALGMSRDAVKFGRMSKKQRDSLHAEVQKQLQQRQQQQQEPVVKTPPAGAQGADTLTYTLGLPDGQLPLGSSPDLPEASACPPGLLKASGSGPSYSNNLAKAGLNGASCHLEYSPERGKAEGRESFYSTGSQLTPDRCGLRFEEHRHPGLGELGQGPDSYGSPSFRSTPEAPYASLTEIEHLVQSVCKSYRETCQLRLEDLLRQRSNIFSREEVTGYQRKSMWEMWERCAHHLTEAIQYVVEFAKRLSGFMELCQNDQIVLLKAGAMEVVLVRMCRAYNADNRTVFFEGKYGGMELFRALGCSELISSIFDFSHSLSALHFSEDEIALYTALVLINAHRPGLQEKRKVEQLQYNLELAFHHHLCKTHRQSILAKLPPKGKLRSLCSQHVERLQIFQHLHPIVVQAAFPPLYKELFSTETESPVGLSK
# Method in brief: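 HepG2 cells transiently transfected with GAL4-UAS reporter units and chimeric RORg-Gal4 construct; after 24 h chemical exposure, reporter mRNA measured by RT-PCR with fluorescent capillary electrophoresis, gain of signal fitted against DMSO.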
# [2] = biological target: Retinoic acid receptor RXR-alpha (Homo sapiens) (UniProt P19793); test: ATG_RXRa_TRANS: Attagene TRANS-FACTORIAL HepG2 Assay for human Retinoid X Receptor alpha (RXRa) (AID 2283012)
# Retinoic acid receptor RXR-alpha (Homo sapiens), sequence (P19793 whole entry, looked up, the tested form may be a part): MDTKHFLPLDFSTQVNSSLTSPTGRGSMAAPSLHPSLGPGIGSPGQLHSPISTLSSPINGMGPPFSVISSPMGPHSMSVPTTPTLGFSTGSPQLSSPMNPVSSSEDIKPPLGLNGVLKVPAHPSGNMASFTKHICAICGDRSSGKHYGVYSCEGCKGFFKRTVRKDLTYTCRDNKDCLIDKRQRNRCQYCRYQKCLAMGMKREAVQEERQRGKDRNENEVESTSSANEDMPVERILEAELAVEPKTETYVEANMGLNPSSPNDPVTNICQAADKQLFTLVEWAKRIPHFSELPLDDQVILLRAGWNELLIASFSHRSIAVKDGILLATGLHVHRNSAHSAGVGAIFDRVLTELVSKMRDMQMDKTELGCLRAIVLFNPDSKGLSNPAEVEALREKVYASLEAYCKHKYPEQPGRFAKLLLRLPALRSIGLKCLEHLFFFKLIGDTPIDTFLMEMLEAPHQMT
# Method in brief: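 Measures exogenous chimeric NR-GAL4 activity in transfected HepG2 liver cells after 24 h of dosing. Induced reporter mRNA was detected by RT-PCR with capillary electrophoresis, and gain of signal was analysed against DMSO.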
# [3] = biological target: human Thyroid Receptor alpha (THRa1), THRA (gene 7067) (UniProt P10827); test: ATG_THRa1_TRANS: Attagene TRANS-FACTORIAL HepG2 Assay for human Thyroid Receptor alpha (THRa1) (AID 2283014)
# human Thyroid Receptor alpha (THRa1), THRA (gene 7067), sequence (P10827 whole entry, looked up, the tested form may be a part): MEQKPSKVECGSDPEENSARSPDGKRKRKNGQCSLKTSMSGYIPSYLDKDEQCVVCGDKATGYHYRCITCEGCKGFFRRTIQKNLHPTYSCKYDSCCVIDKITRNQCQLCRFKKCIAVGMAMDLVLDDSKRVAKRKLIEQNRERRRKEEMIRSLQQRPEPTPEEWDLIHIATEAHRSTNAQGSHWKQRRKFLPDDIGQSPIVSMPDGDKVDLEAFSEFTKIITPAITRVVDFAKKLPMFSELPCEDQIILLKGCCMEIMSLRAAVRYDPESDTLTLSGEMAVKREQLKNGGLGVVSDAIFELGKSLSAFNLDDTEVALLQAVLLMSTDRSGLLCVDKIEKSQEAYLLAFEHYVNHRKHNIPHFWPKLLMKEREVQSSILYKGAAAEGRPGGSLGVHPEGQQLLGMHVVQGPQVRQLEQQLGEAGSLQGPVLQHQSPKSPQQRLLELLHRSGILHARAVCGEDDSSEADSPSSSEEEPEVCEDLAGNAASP
# Method in brief: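 HepG2 cells transiently transfected with chimeric NR-Gal4 and GAL4-UAS reporter units, dosed 24 h. Reporter mRNA quantified by RT-PCR, fluorescent labeling, HpaI digestion and capillary electrophoresis; gain-of-signal fit versus DMSO.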
# [4] = biological target: human Retinoid X Receptor beta (RXRb), RXRB (gene 6257) (UniProt P28702); test: ATG_RXRb_TRANS: Attagene TRANS-FACTORIAL HepG2 Assay for human Retinoid X Receptor beta (RXRb) (AID 2283013)
# human Retinoid X Receptor beta (RXRb), RXRB (gene 6257), sequence (P28702 whole entry, looked up, the tested form may be a part): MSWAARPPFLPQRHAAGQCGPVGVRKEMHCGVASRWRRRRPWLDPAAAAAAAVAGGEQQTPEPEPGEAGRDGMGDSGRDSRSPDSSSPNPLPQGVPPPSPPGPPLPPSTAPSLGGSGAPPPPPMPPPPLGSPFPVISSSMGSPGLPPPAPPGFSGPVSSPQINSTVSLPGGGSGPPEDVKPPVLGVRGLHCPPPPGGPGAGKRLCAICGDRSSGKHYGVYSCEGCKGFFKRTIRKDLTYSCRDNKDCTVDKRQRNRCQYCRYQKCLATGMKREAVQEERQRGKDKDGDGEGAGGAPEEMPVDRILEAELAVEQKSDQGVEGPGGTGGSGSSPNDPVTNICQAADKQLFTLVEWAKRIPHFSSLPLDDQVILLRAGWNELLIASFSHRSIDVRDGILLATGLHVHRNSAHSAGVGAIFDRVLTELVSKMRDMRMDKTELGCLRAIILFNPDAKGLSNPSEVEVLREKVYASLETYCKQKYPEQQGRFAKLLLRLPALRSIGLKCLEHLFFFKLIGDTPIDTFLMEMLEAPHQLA
# Method in brief: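 Chimeric receptor-Gal4 activity was assessed in transiently transfected human HepG2 cells after 24 h exposure. Transcripts from GAL4-UAS reporters were quantified by fluorescent RT-PCR and capillary electrophoresis, with DMSO as negative control and baseline.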
# [5] = read-out: E-selectin (Homo sapiens) (UniProt P16581); test: BSK_3C_Eselectin: BioMAP Diversity Plus: 3C Assay for Eselectin Biomarker Activity (AID 2283015; active = hit-call score of the fitted dose curve at least 0.9, where 1 is the maximum; inactive = score below 0.9;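 as to outcome: cell surface E-selectin protein quantified by ELISA 24 h after dosing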); conditions: primary human endothelial cells (HUVEC); actives raise or lower the signal
# Method in brief: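 Primary human umbilical vein endothelial cells (3C system), read 24 h after compound addition; E-selectin measured by ELISA. Bidirectional curve fitting against DMSO baseline; cytotoxicity by parallel SRB total-protein staining.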
# [6] = read-out: Interleukin-1 alpha (IL1a), IL1A (gene 3552); test: BSK_BE3C_IL1a: BioMAP Diversity Plus: BE3C Assay for Interleukin-1 alpha (IL1a) Biomarker Activity (AID 2283016; active = hit-call score of the fitted dose curve at least 0.9, where 1 is the maximum; inactive = score below 0.9); conditions: primary human bronchial epithelial cells; actives raise or lower the signal
# Method in brief: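 Signal from IL-1a ELISA, taken 24 h after chemical dosing of human bronchial epithelial cells, is compared with DMSO as baseline using bidirectional curve fitting.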
# [7] = read-out: Monocyte Chemoattractant Protein-1 (MCP1), CCL2 (gene 6347); test: BSK_3C_MCP1: BioMAP Diversity Plus: 3C Assay for Monocyte Chemoattractant Protein-1 (MCP1) Biomarker Activity (AID 2283017; active = hit-call score of the fitted dose curve at least 0.9, where 1 is the maximum; inactive = score below 0.9); conditions: primary human endothelial cells (HUVEC); actives raise or lower the signal
# Method in brief: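 Human umbilical vein endothelial cells (3C system) exposed to chemicals for 24 h; MCP-1 quantified by ELISA against the DMSO baseline with bidirectional fitting, and parallel SRB staining used to assess cytotoxicity.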
# [8] = read-out: Monocyte Chemoattractant Protein-1 (MCP1), CCL2 (gene 6347); test: BSK_4H_MCP1: BioMAP Diversity Plus: 4H Assay for Monocyte Chemoattractant Protein-1 (MCP1) Biomarker Activity (AID 2283018; active = hit-call score of the fitted dose curve at least 0.9, where 1 is the maximum; inactive = score below 0.9); conditions: primary human endothelial cells (HUVEC); actives raise or lower the signal
# Method in brief: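 Endothelial cells from umbilical vein were treated with test chemical, then after 24 h MCP-1 levels were quantified by ELISA; endpoint values came from bidirectional fitting with DMSO as baseline of activity.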
# [9] = read-out: Human Leukocyte Antigen - DR isotype (HLADR), HLA-DRA (gene 3122); test: BSK_3C_HLADR: BioMAP Diversity Plus: 3C Assay for Human Leukocyte Antigen - DR isotype (HLADR) Biomarker Activity (AID 2283019; active = hit-call score of the fitted dose curve at least 0.9, where 1 is the maximum; inactive = score below 0.9;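 as to outcome: ELISA of cell-surface HLA-DR on HUVEC 24 h after dosing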); conditions: primary human endothelial cells (HUVEC); actives raise or lower the signal
# Method in brief: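 HUVEC monoculture, HLA-DR measured by ELISA 24 h after chemical dosing. Fitted bidirectionally against DMSO baseline; parallel SRB staining assessed cytotoxicity, with 3C proliferation read by SRB at 48 h.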
# [10] = read-out: Interleukin-8 (IL8), CXCL8 (gene 3576); test: BSK_3C_IL8: BioMAP Diversity Plus: 3C Assay for Interleukin-8 (IL8) Biomarker Activity (AID 2283020; active = hit-call score of the fitted dose curve at least 0.9, where 1 is the maximum; inactive = score below 0.9); conditions: primary human endothelial cells (HUVEC); actives raise or lower the signal
# Method in brief: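 Endothelial primary cells of human umbilical vein origin are dosed with chemical; after 24 h the IL-8 biomarker is measured by ELISA, and concentration–response is fitted in both directions versus DMSO.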
# E-selectin (Homo sapiens), sequence (P16581 whole entry, looked up): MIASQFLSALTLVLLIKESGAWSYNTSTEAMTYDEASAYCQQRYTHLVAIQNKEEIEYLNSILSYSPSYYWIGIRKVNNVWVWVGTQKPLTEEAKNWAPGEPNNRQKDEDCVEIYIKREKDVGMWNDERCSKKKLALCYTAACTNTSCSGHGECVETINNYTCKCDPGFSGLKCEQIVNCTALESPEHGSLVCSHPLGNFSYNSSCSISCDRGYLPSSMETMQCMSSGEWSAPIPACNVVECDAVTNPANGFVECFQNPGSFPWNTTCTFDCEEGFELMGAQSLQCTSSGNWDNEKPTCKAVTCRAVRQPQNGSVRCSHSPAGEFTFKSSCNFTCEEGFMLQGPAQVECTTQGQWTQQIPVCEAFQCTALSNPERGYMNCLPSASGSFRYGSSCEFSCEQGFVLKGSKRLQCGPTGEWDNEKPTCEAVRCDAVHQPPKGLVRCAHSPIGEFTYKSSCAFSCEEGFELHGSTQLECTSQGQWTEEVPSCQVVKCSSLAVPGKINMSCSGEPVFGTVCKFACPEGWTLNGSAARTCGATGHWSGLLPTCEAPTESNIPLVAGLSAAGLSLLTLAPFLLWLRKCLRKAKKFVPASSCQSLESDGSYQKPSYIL
smiles,measurement,setting,value
CC=O,outcome,[1],inactive
same,outcome,[2],inactive
same,outcome,[3],inactive
CN(C)c1ccc(C(=C2C=CC(=[N+](C)C)C=C2)c2ccccc2)cc1,outcome,[1],inactive
same,outcome,[2],inactive
same,AC50,[4],1.36 µM (active)
same,outcome,[4],inactive
same,AC50,[5],0.205 µM (active)
same,AC50,[6],0.214 µM (active)
same,AC50,[7],0.0082 µM (active)
same,AC50,[8],0.0192 µM (active)
same,AC50,[9],0.0082 µM (active)
same,AC50,[10],0.668 µM (active)
C=CC(C)(CCC=C(C)C)OC(C)=O (centres undefined),outcome,[1],inactive
same,outcome,[2],inactive
same,outcome,[4],inactive
same,AC50,[5],32.1 µM (active)
same,outcome,[6],inactive
same,AC50,[7],35.2 µM (active)
same,AC50,[8],27 µM (active)
same,AC50,[9],28.2 µM (active)
same,outcome,[10],inactive
FC(F)(F)C1(F)C(F)(F)C(F)(F)C(F)(F)C1(F)F,outcome,[1],inactive
same,outcome,[2],inactive
same,outcome,[3],inactive
CCCC=O,outcome,[1],inactive
same,outcome,[2],inactive
O=c1cc(-c2ccccc2)oc2ccc3ccccc3c12,outcome,[1],inactive
same,outcome,[2],inactive
same,outcome,[4],inactive
same,outcome,[3],inactive
O=C1C=CC(=O)N1c1cccc(N2C(=O)C=CC2=O)c1,outcome,[1],inactive
same,outcome,[2],inactive
same,outcome,[4],inactive
same,outcome,[3],inactive
O=S(=O)(O)C(F)(F)C(F)(F)C(F)(F)C(F)(F)C(F)(F)C(F)(F)C(F)(F)C(F)(F)C(F)(F)C(F)(F)F,outcome,[1],inactive
same,outcome,[2],inactive
same,outcome,[4],inactive
same,AC50,[5],10.2 µM (active)
same,outcome,[5],inactive
same,AC50,[6],13.3 µM (active) and 10.6 µM (active)
same,outcome,[7],inactive
same,outcome,[8],inactive
same,outcome,[9],inactive
same,outcome,[10],inactive
C=Cc1ccc(O)c(OC)c1,outcome,[1],inactive
same,outcome,[2],inactive
same,outcome,[4],inactive
same,outcome,[3],inactive
O=C(O)CN(CCCN(CC(=O)O)CC(=O)O)CC(=O)O,outcome,[1],inactive
same,outcome,[2],inactive
same,outcome,[3],inactive
OCCN1CN(CCO)CN(CCO)C1,outcome,[1],inactive
same,outcome,[2],inactive
same,outcome,[4],inactive
same,outcome,[3],inactive
same,AC50,[5],34.1 µM (active)
same,AC50,[6],4.12 µM (active)
same,AC50,[7],31.1 µM (active)
same,AC50,[8],35.5 µM (active)
same,AC50,[9],28 µM (active)
same,AC50,[10],29.2 µM (active)
CC1CNCC(C)O1 (centres undefined),outcome,[1],inactive
same,outcome,[2],inactive
same,outcome,[4],inactive
same,outcome,[3],inactive
Nc1ccn([C@@H]2O[C@H](CO)[C@@H](O)C2O)c(=O)n1 (some centres undefined),outcome,[1],inactive
same,outcome,[2],inactive
same,outcome,[4],inactive
O=C(O)C(F)(F)OC(F)(F)C(F)(F)OC(F)(F)C(F)(F)OC(F)(F)C(F)(F)C(F)(F)C(F)(F)F,outcome,[1],inactive
same,outcome,[2],inactive
same,AC50,[4],13.3 µM (active) and 9.78 µM (active)
same,outcome,[3],inactive
same,AC50,[5],49.6 µM (active) and 49 µM (active)
same,AC50,[6],6.32 µM (active) and 6.18 µM (active)
same,AC50,[7],44.8 µM (active) and 46.6 µM (active)
same,AC50,[8],42.4 µM (active) and 40.5 µM (active)
same,AC50,[9],45.5 µM (active) and 50.6 µM (active)
same,AC50,[10],36.6 µM (active) and 23.5 µM (active)
CC(C)(O)C(=O)c1ccccc1,outcome,[1],inactive
same,outcome,[2],inactive
same,outcome,[4],inactive
CCCCCCCCCCCC,outcome,[1],inactive
same,outcome,[2],inactive
same,outcome,[4],inactive
same,AC50,[5],20 µM (active)
same,outcome,[5],inactive
same,AC50,[6],9.52 µM (active) and 8.11 µM (active)
same,outcome,[7],inactive
same,outcome,[8],inactive
same,outcome,[9],inactive
same,outcome,[10],inactive
C[C@]12CC[C@@H]3c4ccc(O)cc4CC[C@H]3[C@@H]1C[C@@H](O)[C@@H]2O,outcome,[1],inactive
same,outcome,[2],inactive
same,outcome,[4],inactive
same,outcome,[5],inactive
same,outcome,[6],inactive
same,outcome,[7],inactive
same,outcome,[8],inactive
same,outcome,[9],inactive
same,outcome,[10],inactive
Cc1cc(C(=C2C=CC(=Nc3ccc(S(=O)(=O)O)cc3)C=C2)c2ccc(Nc3ccc(S(=O)(=O)O)cc3)cc2)cc(S(=O)(=O)O)c1N,outcome,[1],inactive
same,outcome,[2],inactive
c1cnc2c(c1)ccc1cccnc12,outcome,[1],inactive
same,outcome,[2],inactive
same,outcome,[4],inactive
same,AC50,[3],26.6 µM (active)
same,outcome,[3],inactive
NC(=NCCCCCCN=C(N)/N=C(\N)Nc1ccc(Cl)cc1)/N=C(\N)Nc1ccc(Cl)cc1,outcome,[1],inactive
same,outcome,[2],inactive
same,outcome,[4],inactive
same,AC50,[5],7.27 µM (active)
same,AC50,[6],4.74 µM (active)
same,AC50,[7],5.59 µM (active)
same,AC50,[8],1.47 µM (active)
same,AC50,[9],4.82 µM (active)
same,AC50,[10],3.88 µM (active)
O=P(O)(O)CCC(F)(F)C(F)(F)C(F)(F)C(F)(F)C(F)(F)C(F)(F)C(F)(F)C(F)(F)F,outcome,[1],inactive
same,outcome,[2],inactive
same,outcome,[4],inactive
same,outcome,[3],inactive
same,outcome,[5],inactive
same,outcome,[6],inactive
same,outcome,[7],inactive
same,outcome,[8],inactive
same,outcome,[9],inactive
same,outcome,[10],inactive
CCO[Si](CCC1CCC2OC2C1)(OCC)OCC (centres undefined),outcome,[1],inactive
CC(C)CCOCCC(C)C,outcome,[1],inactive
same,outcome,[2],inactive
CCCCCCCCC(C)=O,outcome,[1],inactive
CC(C)(C)c1ccc(CCC=O)cc1,outcome,[1],inactive
same,outcome,[2],inactive
same,AC50,[4],41.2 µM (active)
CC(O)COc1ccccc1 (centres undefined),outcome,[1],inactive
same,outcome,[2],inactive
same,outcome,[3],inactive
FC(OC(F)(F)C(F)(F)C(F)(F)F)C(F)(F)F (centres undefined),outcome,[1],inactive
same,outcome,[2],inactive
same,outcome,[4],inactive
Brc1ccc(Oc2ccc(Br)cc2Br)cc1,outcome,[1],inactive
CC1=NN(c2ccccc2)C(=O)C1,outcome,[1],inactive
same,outcome,[2],inactive
same,outcome,[4],inactive
same,outcome,[3],inactive
same,outcome,[5],inactive
same,outcome,[6],inactive
same,outcome,[7],inactive
same,outcome,[8],inactive
same,outcome,[9],inactive
same,outcome,[10],inactive
Cc1ccc2ccc3ccc(C)cc3c2c1,outcome,[1],inactive
same,outcome,[2],inactive
same,AC50,[4],12.9 µM (active)
COC(=O)CC(C(C)=O)C(=O)OC (centres undefined),outcome,[1],inactive
COC(O)c1ccccc1 (centres undefined),outcome,[1],inactive
CCOC=O,outcome,[1],inactive
same,outcome,[2],inactive
same,AC50,[4],6.71 µM (active)
